Source: PubChem (several laboratories)
TRPM1 prom inh = inhibitors of MITF-dependent TRPM1 promoter reporter, primary screen, cell-based, SK-MEL-5, single point, luciferase; SK-MEL-5 TRPM1 promoter luciferase, 24 h; inhibition, % at 12.5 µM; actives 0.83% (n = 330,000); AID 488899, 2010;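 active means mean inhibition across replicates of 60% or more, whatever share of single replicates reaches that level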
KKLEB cytotox = cytotoxicity in KKLEB CF airway cells, primary screen, cytotoxicity control for CF NF-kB inhibitor project, cell-based, uHTS, fluorescence assay plates | AID 602141, 2011 | KKLEB CF airway cells viability, ATPlite luminescence, overnight; hits give low values; cells stimulated with P. aeruginosa culture filtrate | activity change (cytotoxicity), % at 5 µM | actives 0.36% (n = 360,000);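 active means corrected activity change at or below -50% at 5 µM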
HIF-2a block = HIF-2a reporter inhibitors, primary screen, luminescence, 786-0 RCC cells. AID 624352, 2012. 786-0 RCC cells HIF-2a reporter, luciferase luminescence, overnight. actives 0.72% (n = 360,000). inhibition, % at 18.8 µM;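 active means inhibition of the luminescence signal of 40% or more relative to plate controls, in a single-dose primary screen at 18.75 µM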
Shn3 3UTR inh = reduction of Shn3 3'UTR firefly luciferase signal, primary screen, Schnurri-3 inhibitor project, cell-based, Clone20 osteoblasts, set 2. inhibition, % at 12.5 µM. Clone20 osteoblast Shn3 3'UTR firefly luciferase, 24 h. AID 588674, 2011. actives 0.52% (n = 360,000);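 active means mean inhibition of at least 75% with every replicate also reaching 75%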
CF NFkB block = inhibitors of PAF-induced NF-kB signaling, primary screen, cell-based, GFP fluorescence, uHTS | inhibition, % at 5 µM | KKLEB NF-kB-GFP reporter, GFP fluorescence overnight | actives 0.86% (n = 360,000) | AID 588850, 2011;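 active means at least 50% inhibition at 5 µM, scaled per plate between neutral and stimulator controls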;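 further: PAF is a Pseudomonas aeruginosa culture filtrate used as stimulus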
Peg3 prom inh = Peg3 promoter-driven luciferase inhibitors, primary screen, cell-based, HeLa, luciferase luminescence. inhibition, % at 20 µM. AID 588405, 2011. actives 1.7% (n = 360,000). HeLa PEG-Prom luciferase reporter, overnight;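 active means inhibition of at least 50% at 20 µM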
CF NFkB conf = inhibitors of PAF-induced NF-kB signaling, retest, confirmation, cell-based, GFP fluorescence, single concentration. shares compounds with CF NFkB block. KKLEB CF airway cells, overnight. inhibition, % at 5 µM. actives 64% (n = 1,300). AID 602472, 2012; in the data active means inhibition above about 40%;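 further: stimulus PAF is a Pseudomonas aeruginosa filtrate and not platelet activating factor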
Large screens that a line does not name were inactive (follow-up assays come after a bar, where shown). This is a sample that favours compounds with a hit; in the whole collection about 2.8% have one here.

Fc1cccc(Cc2c(-c3ccco3)nc3ccc(Br)cn23)c1	CF NFkB block 52.0 (no result: TRPM1 prom inh) | CF NFkB conf inactive
C=CCn1c2ccccc2c2nnc(SCCN3CCCCC3)nc21	none
CC1CN(C(=O)/C=C/c2ccc([N+](=O)[O-])s2)CC(C)O1 (stereo not drawn)	none
COc1cc(NC(=O)COc2ccccc2Cl)ccc1NC(=O)c1cccs1	none
Cn1cccc1C(=O)NC(=O)COC(=O)c1ccc(S(C)(=O)=O)c([N+](=O)[O-])c1	TRPM1 prom inh 85.8, Shn3 3UTR inh 98.2, CF NFkB block 66.7, Peg3 prom inh 101.8 | CF NFkB conf 59.3
CCOC(=O)C1=C(c2ccccc2)Nc2ncnn2C1c1ccc(C(=O)O)cc1 (stereo not drawn)	none
COC(=O)c1ccc2nc(-c3ccco3)c(Cc3ccccc3)n2c1	CF NFkB block 53.9 (no result: TRPM1 prom inh) | CF NFkB conf inactive
CCN(CC)C(=O)c1cccc(-c2csc(C(O)c3cccc(Cl)c3)n2)c1 (stereo not drawn)	none (no result: TRPM1 prom inh)
Nc1nonc1-n1nnc(C(=O)N/N=C/c2ccccc2)c1CN1CCc2ccccc21	none
CC(=O)Oc1ccc(N(C(C)=O)S(=O)(=O)c2cccs2)c2ccccc12	CF NFkB block 55.9 | CF NFkB conf 67.1
CCOC(=O)c1nnn(-c2nc(N3CCCC3)nc(N3CCCC3)n2)c1-c1ccccc1	none
CN1CCC(OC(=O)c2cc3cc(Cl)cc(Cl)c3oc2=O)CC1	CF NFkB block 54.5 | CF NFkB conf 81.9
Clc1cncc(Cl)c1N/N=C/c1ccncc1	CF NFkB block 81.2 | CF NFkB conf 77.5
CCOC(=O)C1=C(C(=O)OCC)N(Cc2ccccc2)CCC1=O	none
Cc1ccc(NC(=O)c2cc(C(=O)c3cc(Cl)ccc3O)cn(-c3ccc(C)cc3)c2=O)cc1	CF NFkB block 54.6 | CF NFkB conf 56.3
CCOc1cccc(-c2c(C(=O)N/N=C(\C)c3ccncc3)nnn2-c2nonc2N)c1	none
COc1ccc(N2CCN(c3cc(C(=O)NC4CCCCC4)ncn3)CC2)cc1OC	none (no result: TRPM1 prom inh)
O=C(NCc1nc(-c2ccc(C(F)(F)F)cc2)no1)Nc1cc(Cl)cc(Cl)c1	CF NFkB block 54.6, Peg3 prom inh 51.6 | CF NFkB conf 49.6
O=C(c1ccccc1Cl)N1CCNCC1	none
Cc1nc([N+](=O)[O-])c(Sc2nc3ccccc3n2C)n1Cc1ccccc1	TRPM1 prom inh 63.0, CF NFkB block 65.4 | CF NFkB conf 56.1
CCc1ccc(N=C2NC(=O)/C(=C/c3cc(OC)c(O)c(OC)c3)S2)cc1	none
FC(F)(F)c1ccccc1Cc1c(-c2ccco2)nc2ccc(Br)cn12	CF NFkB block 62.5 (no result: TRPM1 prom inh) | CF NFkB conf inactive
C#CCN(C(=O)c1ccc(OC2CCN(Cc3ccccn3)CC2)cc1)C1CCCCC1	none
CC[C@@H]1CC=C[C@H]2[C@H]1C(=O)N(Cc1ccccc1)[C@H]2c1ccoc1	CF NFkB block 59.2, Peg3 prom inh 87.8 | CF NFkB conf inactive
CCCCN1CC(C)(C)[C@H](CC(=O)NC)C1=O	none (no result: TRPM1 prom inh)
CC1Sc2ccc(Cl)cc2-c2nc(N)ncc21 (stereo not drawn)	CF NFkB block 66.4 | CF NFkB conf 76.7
CC1CCN(C(=O)CCNS(=O)(=O)c2ccc(Br)cc2)CC1	none
Fc1cccc(Cc2c(-c3ccco3)nc3ccc(Cl)cn23)c1	CF NFkB block 63.2 (no result: TRPM1 prom inh) | CF NFkB conf inactive
C=CC[C@@H](CC(=O)N[C@H](CO)Cc1ccccc1)C(=O)NC[C@H](OC(=O)[C@@H](CC=C)Cc1ccc(F)cc1)c1ccccc1	CF NFkB block 54.2, Peg3 prom inh 78.6 | CF NFkB conf 63.0
O=C(c1ccc([N+](=O)[O-])o1)N1CCN(Cc2ccccc2)CC1	none
COC(=O)c1ccc(-c2ccc(OC)c([C@H]3[C@H]4C=CC[C@@H](C)[C@@H]4C(=O)N3Cc3ccccc3)c2)cc1	CF NFkB block 66.4 | CF NFkB conf 52.7
O=c1[nH]c(C2CCN(S(=O)(=O)c3ccc4c(c3)OCCO4)CC2)nc2c1nnn2Cc1c(F)cccc1Cl	CF NFkB block 68.1, Peg3 prom inh 55.6 | CF NFkB conf 81.6
COCCCn1c(SCC(=O)Nc2ccc(C)cc2)nc2ccccc2c1=O	none
Cc1cc(C)c(C)c(S(=O)(=O)N(C)CCc2ccccn2)c1C	none (no result: TRPM1 prom inh)
COc1cccc(/C=N/n2c(C3CCCCC3)n[nH]c2=S)c1	CF NFkB block 60.4 | CF NFkB conf 76.8
Cc1ccc(S(=O)(=O)N2CCOCC2)cc1NC(=O)COC(=O)CNC(=O)c1ccccc1	none
C#CCOCCOCCOCCNc1nc(N2CCN(C(=O)CCCCCCCCCCNC(=O)[C@H](CCCCN)n3cc(CCO)nn3)CC2)nc(N2CCN(C(=O)CCCCCCCCCCNC(=O)[C@@H]([C@H](C)O)n3cc(C)nn3)CC2)n1	none
CN(C)CCCN(C(=O)CCSc1ccccc1)c1nc2cc3c(cc2s1)OCO3	CF NFkB block 55.9, Peg3 prom inh 91.1 | CF NFkB conf 49.4
COCCCNC(=O)c1c(N)n(/N=C/c2cccnc2)c2nc3ccccc3nc12	none
CC(C)OCCCNC(=O)c1c(N)n(/N=C/c2ccccn2)c2nc3ccccc3nc12	CF NFkB block 56.4 | CF NFkB conf inactive
O=S(=O)(c1ccccc1Br)N1CCC(O)(c2cccnc2)CC1	none
O=C(Oc1ccccc1C(=O)Nc1ccccc1)c1ccccc1Br	CF NFkB block 61.6 | CF NFkB conf inactive
Cc1ccc(NC(=O)N2CCOCC2)cc1NC(=O)N1CCOCC1	none (no result: TRPM1 prom inh)
Nc1nc(N)nc(-c2ccc(Cl)c(Cl)c2)n1	CF NFkB block 79.4 | CF NFkB conf 91.3
Cc1ccc(NC(=S)NNC(=S)Nc2cccc(C(F)(F)F)c2)cc1	none (no result: Shn3 3UTR inh)
CCN1CCN(Cc2c3ccccc3cc3ccccc23)CC1	none
C[C@@H]1CC=C[C@H]2[C@H]1C(=O)N(Cc1ccccc1)[C@H]2c1cccc([N+](=O)[O-])c1	Shn3 3UTR inh 86.6, CF NFkB block 56.2 | CF NFkB conf inactive
O=C(NCCCn1ccnc1)Nc1ccc2c(c1)OCO2	none
CCOC(=O)N1C(=O)[C@](c2ccc(Cl)cc2)(C(C)C)N1C(=O)OCC	CF NFkB block 51.0, Peg3 prom inh 67.9 | CF NFkB conf inactive
CCN(C[C@H]1N[C@@](Cc2ccccc2)(C(=O)OC)[C@H]2C(=O)N(Cc3ccccc3)C(=O)[C@@H]12)C(=O)Nc1ccc(C(F)(F)F)cc1	CF NFkB block 50.9 | CF NFkB conf inactive
